We go through 13 targets from the supplement of paper PMC10849652.

Common to all, as to experiment: log2 fold change, soluble protein after heating vs DMSO (PISA); higher = thermal stabilisation; K562 lysate, 10 uM; active = over 0.2 and 3.5 SD of the protein, either way, in both replicates (recomputed)
Compound in experiment [1]: Cc1cn(-c2cc(NC(=O)c3ccc(C)c(Nc4nccc(-c5cccnc5)n4)c3)cc(C(F)(F)F)c2)cn1 [nilotinib]
The gist of the method: (§1)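 A 30 min treatment with 10 μM compound was applied to crude K562 extract at 1 mg/mL protein in PBS pH 7.4 with 1 mM MgCl2. Heating for 3 min spanned 48°C-58°C, after which aliquots were pooled, adjusted to 0.5% NP-40 at 4°C and spun at 21,000xg for 90 min. TMTpro 16plex LC-MS/MS of the supernatant, with channel sums equalised, gave values recorded as log-two fold change in thermal stability against solvent controls, from duplicates.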

Compound in experiment [2]: Cc1nc(Nc2n[nH]c3c2CN(C(=O)N[C@H](CN(C)C)c2ccccc2)C3(C)C)c2sccc2n1
Summed up:
as §1

Compound in experiment [3]: Cc1nc(Nc2ncc(C(=O)Nc3c(C)cccc3Cl)s2)cc(N2CCN(CCO)CC2)n1 [dasatinib]
The gist of the method: as §1

Compound in experiment [4]: Cc1ncc(-c2ccnc(Nc3ccc(S(C)(=O)=O)cc3)n2)n1C(C)C
The gist of the method:
as §1

Compound in experiment [5]: Cn1cc(-c2ccc3c(c2)CCN3C(=O)Cc2cccc(C(F)(F)F)c2)c2c(N)ncnc21
The gist of the method:
as §1

Compound in experiment [6]: Cn1cc(CNCC2CCN(c3ncc(C(=O)NO)cn3)CC2)c2ccccc21 [quisinostat]
Summed up:
as §1

Compound in experiment [7]: Cn1cncc1[C@@](N)(c1ccc(Cl)cc1)c1ccc2c(c1)c(-c1cccc(Cl)c1)cc(=O)n2C [tipifarnib]
Summed up:
as §1

Compound in experiment [8]: NC(=O)Nc1cc(-c2cccc(F)c2)sc1C(=O)N[C@H]1CCCNC1
The gist of the method: as §1

Compound in experiment [9]: NC1(c2ccc(-c3nc4ccn5c(=O)[nH]nc5c4cc3-c3ccccc3)cc2)CCC1
The gist of the method: as §1

Compound in experiment [10]: NCC(=O)Nc1ccc(-n2nc(C(F)(F)F)cc2-c2ccc3c(ccc4ccccc43)c2)cc1
The gist of the method:
as §1

Compound in experiment [11]: O=C(CCCCCCC(=O)Nc1ccccc1)NO [vorinostat]
Summed up: as §1

Compound in experiment [12]: O=C(O)c1ccc2c(c1)nc(Nc1cccc(Cl)c1)c1ccncc12 [silmitasertib]
Summed up:
as §1

Compound in experiment [13]: O=C1NC(=O)C(c2cnc3ccccn23)=C1c1cn2c3c(cc(F)cc13)CN(C(=O)N1CCCCC1)CC2
Summed up: as §1

Compound in experiment [14]: c1cn2cc(-c3ccc4cn[nH]c4c3)nc(Nc3ccc(N4CCOCC4)cc3)c2n1 [entospletinib]
Summed up:
as §1

Compound in experiment [15]: NC(=O)c1cnc(N[C@@H]2CCCC[C@@H]2N)nc1Nc1cccc(-n2nccn2)c1
Summed up: as §1

About 8,800 targets were measured; listed, in parts, are those with a hit and a random draw of the rest. About 0.5% of all pairs of compound and target were hits. Unmarked numbers belong to inactive results.

Sequence of UniProt Q8WZA2 (Q8WZA2 whole entry, looked up): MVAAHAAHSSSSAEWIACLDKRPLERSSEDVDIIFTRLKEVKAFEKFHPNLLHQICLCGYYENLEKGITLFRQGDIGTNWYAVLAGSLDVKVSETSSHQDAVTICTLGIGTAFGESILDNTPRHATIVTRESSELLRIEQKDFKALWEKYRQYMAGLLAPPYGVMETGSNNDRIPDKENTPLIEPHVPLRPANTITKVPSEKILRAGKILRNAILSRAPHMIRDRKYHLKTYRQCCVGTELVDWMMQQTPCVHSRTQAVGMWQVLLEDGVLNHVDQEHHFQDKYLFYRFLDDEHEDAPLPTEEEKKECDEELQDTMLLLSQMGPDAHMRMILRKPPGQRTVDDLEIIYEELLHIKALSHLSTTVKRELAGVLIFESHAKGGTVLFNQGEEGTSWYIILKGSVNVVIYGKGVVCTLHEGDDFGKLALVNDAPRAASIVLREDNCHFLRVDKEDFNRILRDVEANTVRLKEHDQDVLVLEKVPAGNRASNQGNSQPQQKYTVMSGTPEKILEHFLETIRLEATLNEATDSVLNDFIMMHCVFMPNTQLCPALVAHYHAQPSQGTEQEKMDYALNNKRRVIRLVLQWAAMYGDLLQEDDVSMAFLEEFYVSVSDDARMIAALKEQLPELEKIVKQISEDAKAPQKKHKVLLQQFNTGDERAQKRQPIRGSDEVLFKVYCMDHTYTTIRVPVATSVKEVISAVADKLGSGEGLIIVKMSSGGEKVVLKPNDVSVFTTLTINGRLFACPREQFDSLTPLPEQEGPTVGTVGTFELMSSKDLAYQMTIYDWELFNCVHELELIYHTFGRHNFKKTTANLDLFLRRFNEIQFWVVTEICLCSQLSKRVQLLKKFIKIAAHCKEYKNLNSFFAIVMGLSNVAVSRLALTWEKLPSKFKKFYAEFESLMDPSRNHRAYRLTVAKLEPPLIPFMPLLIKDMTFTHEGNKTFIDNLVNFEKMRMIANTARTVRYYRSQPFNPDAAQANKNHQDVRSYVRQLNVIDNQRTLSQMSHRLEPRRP
Sequence of UniProt Q99496 (Q99496 whole entry, looked up): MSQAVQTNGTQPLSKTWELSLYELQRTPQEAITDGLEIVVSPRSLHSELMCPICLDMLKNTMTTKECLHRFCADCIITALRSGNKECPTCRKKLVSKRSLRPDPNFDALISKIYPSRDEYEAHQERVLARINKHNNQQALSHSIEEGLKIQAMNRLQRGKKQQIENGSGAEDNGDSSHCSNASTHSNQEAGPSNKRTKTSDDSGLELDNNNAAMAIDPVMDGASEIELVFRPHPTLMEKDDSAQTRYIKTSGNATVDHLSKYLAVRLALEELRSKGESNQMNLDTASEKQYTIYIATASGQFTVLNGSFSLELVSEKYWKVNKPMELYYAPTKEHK
Sequence of UniProt Q92698 (Q92698 whole entry, looked up): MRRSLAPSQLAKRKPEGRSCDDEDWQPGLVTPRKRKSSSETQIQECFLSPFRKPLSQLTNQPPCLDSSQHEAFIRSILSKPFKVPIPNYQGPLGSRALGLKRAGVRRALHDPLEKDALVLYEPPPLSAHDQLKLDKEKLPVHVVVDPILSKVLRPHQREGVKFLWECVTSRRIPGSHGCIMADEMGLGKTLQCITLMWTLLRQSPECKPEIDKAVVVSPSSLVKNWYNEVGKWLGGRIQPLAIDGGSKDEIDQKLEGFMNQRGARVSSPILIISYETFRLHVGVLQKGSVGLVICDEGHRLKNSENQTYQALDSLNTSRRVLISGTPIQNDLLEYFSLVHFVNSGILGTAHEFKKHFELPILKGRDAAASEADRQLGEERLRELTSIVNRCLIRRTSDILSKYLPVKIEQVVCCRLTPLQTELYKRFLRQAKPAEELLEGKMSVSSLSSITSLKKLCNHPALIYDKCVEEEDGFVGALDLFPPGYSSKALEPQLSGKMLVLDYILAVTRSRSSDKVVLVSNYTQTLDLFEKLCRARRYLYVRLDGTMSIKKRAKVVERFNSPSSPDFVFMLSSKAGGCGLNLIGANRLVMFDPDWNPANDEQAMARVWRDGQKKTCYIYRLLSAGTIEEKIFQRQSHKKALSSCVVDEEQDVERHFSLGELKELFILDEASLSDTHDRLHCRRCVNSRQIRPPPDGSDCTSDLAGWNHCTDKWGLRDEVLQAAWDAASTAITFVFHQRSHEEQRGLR
Sequence of UniProt Q9BUV8 (Q9BUV8 whole entry, looked up): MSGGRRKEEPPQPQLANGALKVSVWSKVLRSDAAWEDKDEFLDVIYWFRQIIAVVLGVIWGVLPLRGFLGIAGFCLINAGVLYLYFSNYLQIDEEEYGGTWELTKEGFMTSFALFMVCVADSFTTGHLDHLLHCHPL
Sequence of UniProt Q9Y6D0 (Q9Y6D0 whole entry, looked up): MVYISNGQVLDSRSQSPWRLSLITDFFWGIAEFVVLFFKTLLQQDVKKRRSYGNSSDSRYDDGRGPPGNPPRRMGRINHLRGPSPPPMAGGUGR
Sequence of UniProt Q9NVW2 (Q9NVW2 whole entry, looked up): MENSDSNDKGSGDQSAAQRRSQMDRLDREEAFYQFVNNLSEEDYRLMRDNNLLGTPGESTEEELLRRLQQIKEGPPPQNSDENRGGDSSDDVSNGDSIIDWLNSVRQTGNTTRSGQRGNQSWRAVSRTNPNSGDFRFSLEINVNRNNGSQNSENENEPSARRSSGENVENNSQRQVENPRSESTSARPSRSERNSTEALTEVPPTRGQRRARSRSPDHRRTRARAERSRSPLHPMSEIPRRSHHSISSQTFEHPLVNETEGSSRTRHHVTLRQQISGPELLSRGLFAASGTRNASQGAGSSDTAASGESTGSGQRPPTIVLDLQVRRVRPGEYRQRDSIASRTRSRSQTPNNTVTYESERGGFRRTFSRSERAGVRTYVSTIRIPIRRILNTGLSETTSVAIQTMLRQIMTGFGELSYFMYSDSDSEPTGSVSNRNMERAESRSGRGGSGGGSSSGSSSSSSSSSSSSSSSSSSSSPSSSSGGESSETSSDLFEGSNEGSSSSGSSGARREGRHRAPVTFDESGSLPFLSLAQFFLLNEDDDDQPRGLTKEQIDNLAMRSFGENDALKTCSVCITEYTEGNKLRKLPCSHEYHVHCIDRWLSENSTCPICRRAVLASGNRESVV
Sequence of UniProt O94761 (O94761 whole entry, looked up): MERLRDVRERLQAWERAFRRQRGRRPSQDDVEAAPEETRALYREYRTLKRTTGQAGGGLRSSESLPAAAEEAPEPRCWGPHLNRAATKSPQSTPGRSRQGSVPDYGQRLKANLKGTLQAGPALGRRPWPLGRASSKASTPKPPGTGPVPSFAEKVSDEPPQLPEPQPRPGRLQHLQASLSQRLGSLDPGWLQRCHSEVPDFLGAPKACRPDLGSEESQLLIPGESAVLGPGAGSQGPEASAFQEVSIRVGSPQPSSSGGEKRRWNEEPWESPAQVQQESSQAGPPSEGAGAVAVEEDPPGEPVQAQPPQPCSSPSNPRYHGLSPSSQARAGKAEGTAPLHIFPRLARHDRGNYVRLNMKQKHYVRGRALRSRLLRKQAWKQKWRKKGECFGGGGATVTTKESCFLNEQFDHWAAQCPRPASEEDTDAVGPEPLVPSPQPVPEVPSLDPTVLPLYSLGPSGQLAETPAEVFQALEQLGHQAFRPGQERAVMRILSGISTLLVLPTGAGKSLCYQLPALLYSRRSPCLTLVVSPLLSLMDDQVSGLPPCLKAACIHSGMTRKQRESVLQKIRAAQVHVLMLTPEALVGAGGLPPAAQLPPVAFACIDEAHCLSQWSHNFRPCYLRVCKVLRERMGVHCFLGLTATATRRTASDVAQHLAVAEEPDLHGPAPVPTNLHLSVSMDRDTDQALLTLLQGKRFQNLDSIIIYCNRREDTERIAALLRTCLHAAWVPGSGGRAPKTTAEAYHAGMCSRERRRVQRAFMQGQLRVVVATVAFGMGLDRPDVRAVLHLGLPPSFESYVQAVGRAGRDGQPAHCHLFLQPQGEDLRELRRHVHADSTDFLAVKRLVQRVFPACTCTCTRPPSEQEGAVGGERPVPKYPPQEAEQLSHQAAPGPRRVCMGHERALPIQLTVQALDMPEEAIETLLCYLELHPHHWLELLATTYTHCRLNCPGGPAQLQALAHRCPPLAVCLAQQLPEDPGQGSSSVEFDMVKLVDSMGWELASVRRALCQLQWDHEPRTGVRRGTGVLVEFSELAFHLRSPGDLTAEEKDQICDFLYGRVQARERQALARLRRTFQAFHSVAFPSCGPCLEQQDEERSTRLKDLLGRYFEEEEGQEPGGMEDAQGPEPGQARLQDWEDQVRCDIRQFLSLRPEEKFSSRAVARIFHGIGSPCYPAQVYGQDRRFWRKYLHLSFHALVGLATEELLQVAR
Sequence of UniProt Q96E14 (Q96E14 whole entry, looked up): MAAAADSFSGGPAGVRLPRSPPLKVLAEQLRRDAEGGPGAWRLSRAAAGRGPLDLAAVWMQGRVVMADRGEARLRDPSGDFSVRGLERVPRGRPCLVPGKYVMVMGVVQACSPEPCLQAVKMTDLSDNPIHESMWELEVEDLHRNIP
Sequence of UniProt Q96JX3 (Q96JX3 whole entry, looked up): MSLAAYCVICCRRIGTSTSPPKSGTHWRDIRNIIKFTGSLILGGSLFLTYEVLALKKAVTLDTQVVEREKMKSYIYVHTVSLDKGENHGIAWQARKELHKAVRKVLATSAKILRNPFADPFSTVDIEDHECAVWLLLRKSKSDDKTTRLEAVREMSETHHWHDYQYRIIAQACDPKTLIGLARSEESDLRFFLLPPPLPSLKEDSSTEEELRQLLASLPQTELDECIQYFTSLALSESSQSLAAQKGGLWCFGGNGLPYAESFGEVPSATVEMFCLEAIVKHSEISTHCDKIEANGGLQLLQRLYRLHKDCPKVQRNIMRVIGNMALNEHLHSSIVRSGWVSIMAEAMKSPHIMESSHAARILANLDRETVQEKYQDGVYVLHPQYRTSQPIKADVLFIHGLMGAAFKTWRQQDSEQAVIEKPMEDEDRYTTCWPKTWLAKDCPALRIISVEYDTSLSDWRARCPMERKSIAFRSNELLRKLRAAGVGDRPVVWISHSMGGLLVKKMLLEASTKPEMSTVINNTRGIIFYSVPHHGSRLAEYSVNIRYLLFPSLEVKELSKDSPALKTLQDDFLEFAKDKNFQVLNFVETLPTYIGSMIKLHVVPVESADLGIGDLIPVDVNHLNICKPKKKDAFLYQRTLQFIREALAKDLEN

With RECQL4 (UniProt O94761), the log2 fold change in [1] is 0.051; in experiment [2] it was 0.102; in experiment [3], -0.007; in [4] it was -0.063; in experiment [5], -0.019; in experiment [6], -0.094. Moreover, the log2 fold change in [7] was 0.024; in experiment [8], 0.023; in experiment [9] it was 0.017; in experiment [10] it was -0.003; in experiment [11], -0.044; in [12], 0.019. The log2 fold change in experiment [13] was 0.022; in experiment [14], -0.023.
For the target RAPGEF4 (UniProt Q8WZA2), the log2 fold change in [3] was -0.092; in experiment [5] it was -0.061; in experiment [6], -0.491; in experiment [8] it was 0.16; in experiment [15], 0.064; in [9] it was -0.192. The log2 fold change in [10] was 0.219; in experiment [11] it was 0.143; in experiment [12], -0.09; in [13] it was 0.353; in experiment [14], 0.014.
SERAC1 (UniProt Q96JX3): the log2 fold change in experiment [1] was 0.085; in experiment [2], -0.133; in experiment [3], -0.152; in [4], -0.029; in [5], 0.052; in experiment [7] it was 0.033. Moreover, the log2 fold change is -0.023 in experiment [9], 0.236 in experiment [11], 0.155 in experiment [12] and -0.001 in experiment [14].
Consider RYR1 (UniProt P21817), for which the log2 fold change was -0.032 in [3]; -0.061 in experiment [5]; -0.392 (active) in [6]; 0.046 in experiment [8]; 0.029 in experiment [15]; 0.003 in experiment [9]. The log2 fold change is 0.066 in experiment [11], -0.017 in experiment [12], -0.069 in [13] and 0.101 in experiment [14].
Regarding RLIM (UniProt Q9NVW2), the log2 fold change in experiment [6] was -0.748 (active); in experiment [8] it was 0.233; in [13], 0.289.
On to RAB5IF isoform 5 (UniProt Q9BUV8), for which the log2 fold change in experiment [1] was -0.033; in [2] it was -0.033; in experiment [3], -0.108; in experiment [4] it was -0.003; in [5], 0.06; in [7] it was -0.189. For the same target, the log2 fold change in experiment [15] is 0.026; in experiment [9], -0.096; in experiment [10], -0.039; in [11], -0.039; in experiment [12] it was -0.007; in experiment [14], -0.015.
In the case of S100A6 (UniProt P06703), the log2 fold change is 0.774 (active) in experiment [3]; -0.063 in [5]; 0.001 in [6]; -0.078 in experiment [8]; -0.063 in experiment [15]; 0.026 in experiment [9]. Moreover, the log2 fold change was 0.064 in experiment [10]; 0.136 in experiment [11]; -0.036 in [12]; -0.071 in experiment [13]; -0.005 in [14].
Turning to RNF2 (UniProt Q99496), the log2 fold change is 0.026 in [1]; -0.047 in experiment [2]; -0.07 in experiment [3]; 0.027 in experiment [4]; -0.025 in experiment [5]; 0.154 in experiment [6]. Also, the log2 fold change in experiment [7] was -0.124; in experiment [8], -0.015; in [9] it was -0.05; in experiment [10] it was -0.015; in experiment [11], -0.037; in experiment [12] it was 0.021. The figures for the log2 fold change in experiment [13] and in [14] were 0.008 and -0.033, respectively.
As to RAD54L (UniProt Q92698), the log2 fold change was -0.004 in [1]; 0.078 in experiment [2]; -0.212 in [3]; 0.037 in experiment [4]; -0.054 in experiment [5]; 0.007 in [7]. In addition, the log2 fold change in experiment [15] was 0.015; in experiment [9], -0.073; in [11], -1.06 (active); in [12], 0.065.
As to RMI2 (UniProt Q96E14), the log2 fold change in [3] is -0.049; in experiment [5] it was -0.044; in experiment [6], -0.051; in experiment [8] it was 0.021; in experiment [9] it was 0.082; in [10], -0.008. Further, the log2 fold change in experiment [11] was -0.586 (active); in [12], 0.092; in [13], 0.041; in [14] it was -0.01.
As to RBBP7 (UniProt C9J7L0), the log2 fold change in experiment [1] was -0.133; in [2] it was 0.046; in [4] it was 0.222; in [7] it was 0.039.
In the case of RNF24 isoform 2 (UniProt Q9Y225), the log2 fold change in experiment [1] was 0.105; in experiment [2], -0.028; in experiment [4], 0.123; in experiment [6], -0.139; in [7], 0.034; in [8], -0.075. For the same target, the log2 fold change is 0.051 in experiment [9], 0.918 (active) in experiment [11], -0.117 in experiment [12] and 0.016 in experiment [13].
SELENOK (UniProt Q9Y6D0): the log2 fold change in experiment [1] is -0.009; in experiment [2] it was -0.032; in experiment [3] it was 0.082; in [4] it was 0.064; in experiment [5], -0.032; in experiment [7] it was -0.077. The figures for the log2 fold change in [15] and in [10] were 0.001 and -0.192, respectively.
